# Bioassay records from PubChem BioAssay.
# An excerpt weighted towards active compounds, which were near 28% of everything screened.
# CYP2C9 activ – increases human cytochrome P450 2C9 activity; P11712; recombinant CYP2C9, luciferin-H conversion, luminescence; stronger effect = higher value; factor 1 = untreated enzyme, 0 = blocked; activation factor at 5 µM; 1.4% of 96,000 active; AID 1024;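 active = activation factor of 2 or more for CYP2C9 at a 5 µM dose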;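 note: 0 = sulfaphenazole-blocked wells and 1 = vehicle-only wells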
# Target sequence (P11712 whole entry, looked up): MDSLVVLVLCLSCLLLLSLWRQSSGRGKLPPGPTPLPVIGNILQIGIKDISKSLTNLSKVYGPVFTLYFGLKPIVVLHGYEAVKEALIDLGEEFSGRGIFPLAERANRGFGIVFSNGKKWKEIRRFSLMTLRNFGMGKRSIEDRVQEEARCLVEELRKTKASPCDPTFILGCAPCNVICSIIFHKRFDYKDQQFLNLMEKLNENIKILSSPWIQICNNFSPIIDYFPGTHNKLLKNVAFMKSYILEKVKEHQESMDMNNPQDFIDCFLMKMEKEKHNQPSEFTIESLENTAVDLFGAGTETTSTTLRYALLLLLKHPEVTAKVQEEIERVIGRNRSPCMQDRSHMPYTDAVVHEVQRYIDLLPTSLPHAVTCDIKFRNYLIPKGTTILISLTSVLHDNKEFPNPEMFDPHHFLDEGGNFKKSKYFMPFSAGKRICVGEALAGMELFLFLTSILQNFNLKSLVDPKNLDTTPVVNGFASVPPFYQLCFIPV
# CYP2C19 inhib – human CYP2C19 inhibition; P33261; 21% of 96,000 active; AID 778; inhibition, % at 5 µM; CYP2C19 Supersomes, luciferin-H EGE luminescence, 30 min;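 active = CYP2C19 inhibition above a set limit at 5 µM in the primary screen, cut at about 50% in these data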;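 note: plate controls were negative control wells for no effect and 2.5 mM tranylcypromine positive control for full effect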
# PLK1 PBD inh – Plk1 (human) PBD binding inhibition; P53350; Plk1 PBD phosphopeptide binding, fluorescence polarization; AID 693; 0.13% of 97,000 active; inhibition, %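 (tested at about 20 µM)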; in the data active = inhibition above about 34%, passing the limit was not always enough
# CYP2C9 inh – inhibitors of human CYP2C9; P11712; CYP2C9 Supersomes, luciferin-H conversion, luminescence; inhibition, % at 5 µM; 20% of 96,000 active;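 active = blocking of liver enzyme CYP2C9 beyond about 50% at 5 µM, limit read from the data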
# PLK1 kinase inh – blocks human PLK1 kinase activity. P53350. recombinant PLK1 kinase, TR-FRET peptide phosphorylation. inhibition, % at 10 µM. 0.53% of 97,000 active;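 active = inhibition of 50% or more in the single-concentration screen; inactive = inhibition below 50%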;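 note: 0% = DMSO max control and 100% = H-89 dihydrochloride min control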
# CYP2C19 act – increases human CYP2C19 enzyme activity; P33261; recombinant CYP2C19, luciferin-H EGE luminescence; stronger effect = higher value; 0 = fully inhibited enzyme, 1 = untreated enzyme; activation factor at 5 µM; 96,000 tested, under 10 active;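 active = activation factor of at least 2 at 5 µM in the primary screen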;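 note: 0 = wells with 2.5 mM tranylcypromine and 1 = vehicle-only wells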
# Numbers without * were called inactive; . = not tested or not shown.
SMILES,CYP2C9 activ,CYP2C19 inhib,PLK1 PBD inh,CYP2C9 inh,PLK1 kinase inh,CYP2C19 act
Cc1ccc(C(C(=O)NC2CCCCC2)N(Cc2ccco2)C(=O)Cc2c[nH]c3ccccc23)o1 (stereo not given),0.5,53.6*,-8.9,45.8,-9.4,0.5
COc1ccc(-n2c(C)c3c(OC)cccc(=O)c3c2C)cc1,0.4,81.3*,-11.0,58.2*,-2.1,0.2
COc1nnc(-c2ccc(N3CCOCC3)c(NC(=O)c3ccccc3)c2)c2ccccc12,0.3,80.7*,13.4,70.0*,-14.6,0.2
O=S(=O)(/C=C/c1ccccc1)Nc1ccc2c(c1)OCO2,0.1,99.8*,-0.5,87.2*,-7.1,0
COc1cccc2c(=O)n(CC(=O)Nc3cccc(F)c3)ccc12,0.8,40.7,-10.0,16.8,-9.4,0.6
COC(=O)c1[nH]c(C)c(/C(O)=C2\C(=O)C(=O)N(CCN(C)C)C2c2ccc(OC)cc2)c1C (stereo not given),1.1,4.9,.,-6.5,.,1
Cc1cc(C(C)(C)C)oc1C(=O)N(CC(=O)NC1CCCC1)Cc1ccccc1Cl,0.5,34.8,5.8,54.2*,-5.0,0.7
CCOc1ccc(CSC(=N)N)cc1[N+](=O)[O-],0.8,8.7,-12.8,17.0,4.8,0.9
COc1cc(/C=C2\C(=O)ON=C2c2ccccc2)cc(OC)c1OC,1.2,11.6,-18.9,-19.4,-9.5,0.9
Cc1ccccc1C(=O)NC1CCN(CC(=O)Nc2nccs2)CC1,1.1,-11.3,17.3,-9.7,-3.0,1.1
COc1ccc(N2CCN(C(CNS(=O)(=O)c3cc(F)ccc3F)c3cccnc3)CC2)cc1 (stereo not given),0.4,74.5*,19.3,56.8*,-35.3,0.3
COC(=O)c1ccc(NC(=O)CSc2n[nH]c(-c3ccncc3)n2)cc1,0.1,39.9,-21.7,94.6*,-4.7,0.6
CC1CCN(Cc2ccc(NC(=O)C3CCN(c4nnc(-n5cccc5)s4)CC3)cc2)CC1,0.5,56.0*,.,46.1,.,0.4
O=C(CN1C(=O)C2C3C=CC(C3)C2C1=O)NCCN1CCCc2ccccc21 (stereo not given),1.2,9.1,-7.1,-17.6,-5.6,0.9
CCOC(=O)c1c(-c2cccs2)csc1NC(=O)COC(=O)c1c(C)noc1C,0.1,46.5,-1.3,86.9*,-3.2,0.5
Cc1nc(=O)c(-c2ccccc2)c(C)n1CCCCCC(=O)O,1,-4.1,-2.0,0.3,-1.2,1
CCc1c(C)sc(NC(=O)c2cccs2)c1C(=O)OC(C)C,0.4,50.7*,-20.6,64.3*,-1.9,0.5
CCCCOC(=O)CSC1=C(C#N)C(c2ccccc2OCC)C(C#N)C(=O)N1 (stereo not given),0.2,49.5,19.0,78.8*,-20.2,0.5
COc1cc(C(=O)Oc2cccc(Nc3ncnc4ccccc34)c2)cc(OC)c1OC,0.4,45.3,10.1,63.1*,7.0,0.5
CCC(C)Sc1nc2c(c(=O)[nH]c(=O)n2C)n1Cc1ccccc1Cl (stereo not given),1,1.5,.,4.1,.,1
CCOCCCNC(=O)c1ccc(N(C)S(=O)(=O)c2ccc(OC)cc2)cc1,0.2,19.1,3.8,78.1*,-13.7,0.8
O=C1CSc2nc3ccccc3n21,1.3,-2.0,-6.6,-30.1,-15.8,1
COc1ccc(-c2[nH]c(-c3cccc(OC)c3)nc2SCC(=O)NCc2ccco2)cc1,0.2,94.5*,-10.5,83.9*,-15.2,0.1
CC(C)Cc1cc(C(=O)Nc2cc(C(F)(F)F)ccc2Cl)no1,2.7*,10.4,-17.7,-169.5,-3.3,0.9
CCNC(=O)c1ccc(NS(=O)(=O)c2ccccc2)cc1,0.7,30.2,-15.0,31.1,-10.6,0.7
SMILES,CYP2C9 activ,CYP2C19 inhib,PLK1 PBD inh,CYP2C9 inh,PLK1 kinase inh,CYP2C19 act
N#CC1=C2SCCN2C(=O)C(C#N)C12CCCCC2 (stereo not given),0.6,45.2,18.2,36.0,-4.4,0.5
O=S(=O)(Nc1ccc(S(=O)(=O)Nc2cccc3ccccc23)cc1)c1ccccc1,0.1,83.4*,-3.7,90.5*,1.7,0.2
Cn1c(=O)c(Cc2ccccc2)c(O)c2ccccc21,0.5,70.8*,-17.9,49.9,1.1,0.3
CCOc1ccc(NS(=O)(=O)c2ccc(NC(=S)NC(=O)C(C)C)cc2)cc1,0,82.0*,-2.5,95.1*,-4.1,0.2
O=C(C1CCC1)N1CCc2cc(S(=O)(=O)Nc3ccc4c(c3)OCCO4)ccc21,1,1.5,-8.3,0.3,-20.4,1
CCOC(=O)NCc1ccc2c(c1)cc(C)n2C,1,31.4,4.3,1.7,-12.3,0.7
COC(=O)C1C2C=CC3(CN(C(C)C)C(=O)C13)O2 (stereo not given),0.6,10.5,13.4,36.1,54.8*,0.9
COc1ccc(C(=O)C[n+]2ccc3c(c2)nc(-c2ccc(OC)cc2OC)n3C)cc1,1.1,-18.0,-20.2,-10.3,-4.9,1.2
O=C(NCc1cccs1)C1CCCN(S(=O)(=O)c2cnc[nH]2)C1 (stereo not given),0.5,83.5*,7.7,46.9,5.2,0.2
C=CCc1ccc(OCCOCCNCCCC)c(OC)c1,1.1,38.3,-9.9,-7.6,-2.2,0.6
CCOc1cc(CNc2ncc(-c3ccc(OC)cc3)n2C)ccc1O,0.5,59.4*,3.9,47.2,-11.1,0.4
O=C(Cc1cccs1)Nc1ccccc1C(=O)O,0.9,6.0,-5.3,14.9,-9.5,0.9
CCC(=O)N1CCc2cc(S(=O)(=O)Nc3ccc4c(c3)OCCO4)ccc21,0.4,33.3,13.2,58.5*,-11.8,0.7
CC(C)(C)c1cc(C(=O)NCc2ccccc2)ccn1,.,.,1.9,.,-0.1,.
CN(Cc1cccc(F)c1)C(=O)c1ccc(S(=O)(=O)C(F)F)cc1,1.1,59.3*,-1.1,-9.5,-12.2,0.4
Cc1onc(-c2ccccc2Cl)c1C(=O)Nc1nnc(-c2cccc([N+](=O)[O-])c2)s1,0.8,-7.2,-0.1,20.1,36.9,1.1
CCn1c(SCC(=O)NCc2ccccc2)nc2ccccc2c1=O,0.7,44.2,-25.9,27.0,-9.7,0.6
Cc1ccc(C)c(NC2=C(Cl)C(=O)OC2OC(=O)c2ccco2)c1 (stereo not given),0.4,76.1*,17.8,57.6*,-2.8,0.2
COC(=O)C1CCC(C)(C(=O)Nc2ccccc2)C1(C)C (stereo not given),0.4,68.1*,-15.9,63.8*,-3.6,0.3
COc1ccccc1N1CCN(C(CNS(=O)(=O)c2cccs2)c2cccnc2)CC1 (stereo not given),0.9,57.2*,0.3,13.7,-0.4,0.4
CCN1C(=O)c2cccc3c(S(=O)(=O)Nc4nc(C)cs4)ccc1c23,0.1,22.6,-40.4,92.6*,-17.5,0.8
O=C(COc1ccc(Cl)cc1Cl)Nc1ccc2nc3n(c(=O)c2c1)CCCC3,0.5,21.0,-17.4,46.5,-1.7,0.8
